Compound activity from PubChem BioAssay.
Hits are enriched below; roughly 27% of the tested compounds scored in any of these assays.
CYP2C9 act – human CYP2C9 activators, primary screen, biochemical, luminescence | AID 1024, 2008 | recombinant CYP2C9, luciferin-H conversion; active compounds read high; factor 1 = untreated enzyme, 0 = blocked | activation factor at 5 µM | hit rate 1.4% among 96,000;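 active = activation factor of 2 or more for CYP2C9 at a 5 µM dose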
Target sequence (P11712 whole entry, looked up): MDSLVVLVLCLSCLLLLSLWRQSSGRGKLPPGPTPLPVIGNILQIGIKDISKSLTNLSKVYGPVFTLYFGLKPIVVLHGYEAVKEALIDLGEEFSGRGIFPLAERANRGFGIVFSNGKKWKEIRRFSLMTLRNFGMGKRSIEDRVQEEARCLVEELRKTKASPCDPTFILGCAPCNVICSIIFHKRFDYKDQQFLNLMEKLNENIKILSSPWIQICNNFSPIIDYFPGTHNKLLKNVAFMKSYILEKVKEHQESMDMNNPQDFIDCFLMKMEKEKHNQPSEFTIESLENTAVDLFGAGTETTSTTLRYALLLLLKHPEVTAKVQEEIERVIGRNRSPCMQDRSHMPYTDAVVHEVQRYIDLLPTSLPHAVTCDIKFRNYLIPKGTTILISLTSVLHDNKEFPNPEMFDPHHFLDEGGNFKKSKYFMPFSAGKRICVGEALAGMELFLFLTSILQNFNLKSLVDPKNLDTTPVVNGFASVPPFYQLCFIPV
CYP2C19 act – human CYP2C19 activators, primary screen, biochemical, luminescence. 96,000 tested, under 10 active. recombinant CYP2C19, luciferin-H EGE luminescence; active compounds read high; 0 = fully inhibited enzyme, 1 = untreated enzyme. activation factor at 5 µM. Cytochrome P450 2C19 (Homo sapiens), P33261. AID 1025, 2008;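 active = activation factor of at least 2 at 5 µM in the primary screen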
Cav32 inh – Cav3.2 calcium influx blockers – cell-based, Fluo-4 calcium fluorescence, FDSS, MLSMR library, primary screen. Voltage-dependent T-type calcium channel subunit alpha-1H (Homo sapiens), O95180. Cav3.2-expressing cells; active compounds read low. B-score at 10 µM. hit rate 4% among 100,000. AID 449739, 2010;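 active = single-dose well whose peak fluorescence ratio is a statistical outlier from its plate by either plate-standardised score or position-corrected B-score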
CYP2C19 inh – blockers of cytochrome P450 2C19 activity – biochemical, luminescence, ADME assay, primary screen | P33261 | inhibition, % at 5 µM | CYP2C19 Supersomes, luciferin-H EGE luminescence, 30 min | hit rate 21% among 96,000;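 active = CYP2C19 inhibition above a set limit at 5 µM in the primary screen, cut at about 50% in these data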
CYP2C9 inh – blockers of cytochrome P450 2C9 activity – biochemical, luminescence, ADME assay, primary screen. AID 777, 2007. hit rate 20% among 96,000. P11712. inhibition, % at 5 µM. CYP2C9 Supersomes, luciferin-H conversion;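 active = blocking of liver enzyme CYP2C9 beyond about 50% at 5 µM, limit read from the data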
Of the large screens only hits and unclear results are named; the others gave an inactive call.

Cc1ccc2c(CSc3nnc(C4CC4)n3N)cc(=O)oc2c1	CYP2C19 inh 78.5
Cc1ccc(C(C)NC(=O)C2CCCO2)cc1C (stereo not given)	Cav32 inh -5.4
CCc1ccc(/C=C2\SC(=S)N(CCCC(=O)Nc3ccccn3)C2=O)cc1	none
O=C(/C=C/Nc1ccc(F)cc1)c1ccco1	none
CC(=O)OCc1c(C(F)(F)F)nn(C)c1Oc1ccccc1	CYP2C19 inh 92
CCCCCc1nnc(NC(=O)Cc2cccs2)s1	none
Cc1cc(C2N=C(N)Nc3nc4ccccc4n32)c(C)n1-c1ccccc1Cl (stereo not given)	CYP2C19 inh 68.9, CYP2C9 inh 79.8
CCOc1cccc(-c2nnc3sc(COc4ccc(Cl)cc4)nn23)c1	none
COC(=O)c1cc2ccsc2n1CC(=O)NCC1CCCO1 (stereo not given)	none
O=C(COc1ccc([N+](=O)[O-])cc1)Nc1ccc(C(=O)NCc2cccnc2)cc1	none
CCOC(=O)C1=C(C)N(CCCC(=O)O)C(=O)NC1c1ccccc1OS(=O)(=O)c1ccccc1[N+](=O)[O-] (stereo not given)	none (no result: CYP2C9 act, CYP2C19 act, CYP2C19 inh, CYP2C9 inh)
Cc1nc(NNC(=O)c2ccc(Cl)cc2Cl)cc(-c2ccccc2)n1	CYP2C9 inh 51
CCn1c(SCC(=O)Nc2ccccc2C(=O)OC)nnc1-c1cccc(C)c1	CYP2C19 inh 99, CYP2C9 inh 68
Cc1ccc(C(=O)Nc2ccccc2N2CCN(C(=O)C(C)C)CC2)cc1C	CYP2C19 inh 75.9, CYP2C9 inh 89.1
COc1ccccc1NC(=O)CC1C(=O)NCCN1C(=O)Nc1ccccc1 (stereo not given)	none
CCCCNC(=O)c1onc(CSc2ccc(F)c(F)c2)c1C(=O)O	CYP2C9 inh 73
COC(=O)c1ccc(NC(=O)CSc2nnc(COc3c(C)cccc3C)o2)cc1	none
O=C(NCc1ccco1)C12CN(Cc3ccccc3)CC1C(c1ccc([N+](=O)[O-])cc1)=NO2 (stereo not given)	none
O=C(NCc1ccc2c(c1)OCO2)c1ccc(CN2CCOCC2)cc1	none
Cc1cc(C(=O)Nc2sc3c(c2C#N)CCC(C)C3)no1 (stereo not given)	CYP2C9 inh 76
COC(=O)c1cn(CC(=O)NC2CCCCCC2)c2ccccc12	none (no result: CYP2C9 act, CYP2C19 act, CYP2C19 inh, CYP2C9 inh)
CC(/C=C/C=C/c1ccccc1)=N/NC(=O)CNc1ccc(C)cc1	none
Oc1cccc(-c2nc3ccc4ccccc4c3c3c2CCC3)c1	none
Cn1ccnc1C(=O)c1cc(=O)c2ccccc2o1	none
COc1ccc(N(CC(=O)NCc2cccs2)S(=O)(=O)c2c(C)nn(C)c2C)cc1	CYP2C19 inh 71.5
O=S(=O)(c1ccc(S(=O)(=O)N2CCCN(Cc3ccccc3)C2)cc1)N1CCCCCC1	CYP2C19 inh 72, CYP2C9 inh 74
O=C(CSCC(=O)N1CCCCC1)Nc1nc(-c2cccs2)cs1	Cav32 inh -3.7
Cc1cc(NC(=O)CSc2nc(C(C)C)nc3sc(C)c(C)c23)no1	CYP2C9 inh 54
CCOC(=O)C1CCN(c2ncnc3c2[nH]c2cccc(OC)c23)CC1	CYP2C19 inh 61, CYP2C9 inh 51
O=C(NCCc1nc(-c2ccccc2Cl)no1)C1CCCCC1	none (no result: CYP2C9 act, CYP2C19 act, CYP2C19 inh, CYP2C9 inh)
CC1(c2ccccn2)Nc2ccccc2-c2nc3ccccc3n21 (stereo not given)	CYP2C19 inh 69, CYP2C9 inh 52
COc1ccc(NC(=O)Cn2c(=O)sc3ccccc32)c(OC)c1	CYP2C19 inh 90
CCc1nc(SCC(=O)N2CCN(c3ccccc3)CC2)c2c(=O)n(C)c(=O)n(C)c2n1	none (no result: CYP2C9 act, CYP2C19 act, CYP2C19 inh, CYP2C9 inh)
CCOC(=O)c1ccc(NC(=S)Nc2ccccn2)cc1	none
c1ccc2c(c1)NC1(CCCCCC1)n1c-2nc2ccccc21	CYP2C9 inh 51
C#Cc1ccc([C@@H]2C=C(C(=O)N3CCOCC3)O[C@H](OCC)[C@H]2CCCO)cc1	none (no result: CYP2C9 act, CYP2C19 act, CYP2C19 inh, CYP2C9 inh)
CCn1c2ccccc2c2cc(NC(=O)COC(=O)Cc3cn4ccsc4n3)ccc21	CYP2C19 inh 90
O=C(c1ccc([N+](=O)[O-])cc1)n1nc(-c2ccccc2)nc1NCc1ccccc1	none (no result: Cav32 inh)
Cc1ccc(Cl)cc1N1CCN(C(=O)c2cc3c(=O)n(C)c4ccccc4c3n2C)CC1	CYP2C19 inh 77, CYP2C9 inh 98
CC(C)CCNC(=O)c1onc(CSc2ccc(F)c(F)c2)c1C(=O)NCCC(C)C	none (no result: CYP2C9 act, CYP2C19 act, CYP2C19 inh, CYP2C9 inh)
Nc1nonc1-c1nc2ccccc2n1Cc1ccc(Cl)cc1	CYP2C19 inh 75, CYP2C9 inh 53
COc1ccccc1CNC(=O)c1ccccc1OC	CYP2C9 act 3.8, CYP2C19 inh 76.6
O=C(NCc1ccccc1)c1ccccc1OCC(=O)N1CCCCC1	CYP2C19 inh 72.8, CYP2C9 inh 99.6
O=S1(=O)CC(O)C(Nc2ccccc2Cl)C1 (stereo not given)	none
Cc1nn(C)c(C)c1S(=O)(=O)N(CC(=O)Nc1nccs1)c1ccc(C(C)C)cc1	none (no result: CYP2C9 act, CYP2C19 act, CYP2C19 inh, CYP2C9 inh)
Cc1cccc(OCC(=O)N2CCN(C(=O)CCC3CCCC3)CC2)c1	CYP2C19 inh 61.5, CYP2C9 inh 50.7
CCC(=O)n1nc(-c2ccccc2)nc1SCC(=O)Nc1ccc(C)cc1	none (no result: Cav32 inh)
O=C(c1ccco1)N1CCN(S(=O)(=O)c2ccc(S(=O)(=O)NC3CCCCC3)cc2)CC1	none
COc1cc(C2C(C#N)=C(C)NC3=C2C(=O)c2ccccc23)cc(OC)c1OC (stereo not given)	CYP2C9 inh 98
Cc1cc(C)nc(SCc2nnc(SCC(=O)Nc3cc(C(F)(F)F)ccc3Cl)o2)n1	CYP2C9 act 2, CYP2C19 inh 80
COc1ccc(C2=[N+]([O-])C(C)(C)N(O)C2C)cc1 (stereo not given)	none (no result: CYP2C9 act, CYP2C19 act, CYP2C19 inh, CYP2C9 inh)
Cc1cc(=O)n2[nH]c(-c3ccc(Cl)cc3)cc2n1	CYP2C19 inh 75.3
COC(=O)Oc1ccc(/C=N/NC(=O)CSCc2ccccc2Br)cc1OC	CYP2C19 inh 56.5, CYP2C9 inh 67.4
O=C(NCc1cc(C(F)(F)F)cc(C(F)(F)F)c1)C1CC(c2ccc(C(F)(F)F)cc2)=NO1 (stereo not given)	none (no result: CYP2C9 act, CYP2C19 act, CYP2C19 inh, CYP2C9 inh)
CCCCC(=O)NC(Nc1cc(C)ccn1)(C(=O)OCC)C(F)(F)F (stereo not given)	CYP2C19 inh 72
Cc1ccc2nc(/C(C#N)=C\c3cc(C)n(-c4cccc([N+](=O)[O-])c4)c3C)[nH]c2c1	Cav32 inh -6.1, CYP2C9 inh 84
Cc1cccc(NC(=O)CN(C)S(=O)(=O)c2cccs2)c1	CYP2C19 inh 80
CCCCn1c(NCc2ccccc2NS(=O)(=O)c2ccc(C)cc2)nc2ccccc21	CYP2C9 inh 50
COc1ccc(CCCc2nnc(SCC(=O)Nc3nccs3)n2C)cc1C	CYP2C19 inh 59
Cc1ccccc1S(=O)(=O)Cc1ccc(C(=O)NCCCOC(C)C)o1	none
